Shown are actives, neighbours in structure and some others; about 7.1% of the full set was active somewhere.
MCF10A rereplic – DNA re-replication induction in MCF 10a cells; MCF 10A DNA re-replication, Hoechst nuclear intensity, 48 h; Potency, µM (titrated, usually from 46.1 µM), for inactives: top-dose activity, positive = re-replication, most hits filed as activators; actives 2.9% (n = 350,000); also: potency is read from the fitted curve at half-maximal effect; % of control where 0% means no effect; nearly all actives have a fitted effect of over 50% in size
ATXN2 expr inh – ATXN2 expression inhibition. HEK-293 ATXN2-luciferase reporter, luminescence, 24 h. Potency, µM (doses to about 57 µM), inactives show at the top dose activity change, negative = inhibition, actives largely listed as inhibitors. actives 0.72% (n = 360,000); also: potency is read from the fitted curve at half-maximal effect; % is scaled to controls: 0 for no effect and ±100 for the full control effect; nearly all actives have a fitted effect of over 55% in size
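ATXN2-luciferase reporter cells (luciferase flanked by upstream and downstream ATXN2 gene portions) were treated 24 h at 37 °C with compounds at up to 57 uM. SteadyGlo luminescence gave expression; GF-AFC fluorescence gave viability.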
SW480 rerep – induces DNA re-replication in SW480 colon adenocarcinoma cells; SW480 DNA re-replication, Hoechst DNA content imaging, 48 h; Potency, µM (series often up to 46.1 µM), for the others: top-dose re-replication activation, usual class: activators; actives 1.8% (n = 340,000); AID 624297; also: potency is read from the fitted curve at half-maximal effect; % of control where 0% means no effect; nearly all actives have a fitted effect of over 55% in size
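Hoechst fluorescence of nuclei (405 nm excitation, 500-530 nm emission) measured by plate-scanning imager after 48 hr compound exposure at 37 C; re-replication scored as increased number of nuclei with elevated intensity.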
PINK1 expr mod – changes PINK1 expression; Potency, µM (series often up to 76.6 µM), inactives show at the highest dose activation (PINK1 increase), usual class: activators; actives 0.2% (n = 410,000); PINK1 immunofluorescence, high-content cytometry, 24 h; AID 624263; active = well fitted activation curve with a large enough effect; inconclusive = small, poorly fitted or top-dose-only effect; cell line not stated here; also: potency is read from the fitted curve at half-maximal effect; % of control where 0% means no effect; nearly all actives have a fitted effect of over 65% in size
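Stable cell line, 250 cells/well, 12 h attachment; compounds pinned at 5 concentrations, 24 h; CCCP control. Fixed with nuclear dye, primary antibodies 12 h at 10 degrees C, secondary plus cell stain; laser-scanning cytometer read.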
S2 tox – cell viability loss in ATXN counter-screen; Potency, µM (series often up to 56.7 µM), hits mostly cytotoxic; actives 0.49% (n = 400,000); S2 cells (HEK-293 line with an ATXN2-luciferase reporter) viability, CellTiter-Fluor protease fluorescence, 24 h; AID 651635; also: potency is read from the fitted curve at half-maximal effect; nearly all actives have a fitted effect of over 40% in size
IL-1B inflam inh – blocks inflammasome-driven IL-1 beta release; activity change, % at 57.5 µM; actives 4.7% (n = 360,000); THP-1 LPS/ATP IL-1B secretion, AlphaLISA, 16 h; stronger effect = lower value; in the data active = activity change below about -50%; inconclusive = mostly about -30% to -49%; also: % is scaled to controls: 0 for no effect and ±100 for the full control effect
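Secreted IL-1B measured by AlphaLISA bead assay after 16 h compound exposure of THP-1 cells; compounds (final up to 57.5 uM) added 1 h before LPS (250 ng/mL) and ATP (1.25 mM) stimulation; lower signal means less secretion.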
* hit, by the source's call; [ ] = dose if it differs, or a comment. Unless noted, calls follow the shape of the dose curve; as a rule, active = well fitted curve in the direction sought with a large enough effect; inconclusive = small, poorly fitted or top-dose-only effect, or another doubt; inactive = no such curve, though single readings can be large; an effect the other way counts as inactive or inconclusive.

What do the screens show for `CC(C)(C)n1nnnc1CN1CCN(C(c2ccccc2)c2ccccc2)CC1`?
MCF10A rereplic: 3.4%; ATXN2 expr inh: -2.1%; SW480 rerep: -3.1%; PINK1 expr mod: 0.6%; S2 tox: inactive; IL-1B inflam inh: -55.2*

How did CNC(=O)c1ccsc1NC(=O)CS(=O)(=O)c1ccc(Cl)cc1 do in these assays?
MCF10A rereplic: -0.4%; ATXN2 expr inh: -1.0%; SW480 rerep: inconclusive; PINK1 expr mod: 0.6%; S2 tox: inactive; IL-1B inflam inh: 31.4

Results for CCc1nc(SCc2ccc(Cl)cc2)n[nH]1 ?
MCF10A rereplic: -10.1%; ATXN2 expr inh: 30.3%; SW480 rerep: -2.4%; PINK1 expr mod: 1.0%; S2 tox: inactive; IL-1B inflam inh: -19.3

What do the screens show for `Cc1oc2ncn(CC(C)C)c(=O)c2c1C(=O)NCCCN1CCC(C)CC1`?
ATXN2 expr inh: -10.8%; PINK1 expr mod: -0.8%; S2 tox: inactive

Results for CCN(CC)c1ccc(-c2nn3c(-c4n[nH]c5c4CCC5)nnc3s2)cc1 ?
MCF10A rereplic: 1.46µM*; ATXN2 expr inh: 4.2%; SW480 rerep: 1.84µM*; PINK1 expr mod: -2.5%; S2 tox: inactive; IL-1B inflam inh: 20.2

How did CCCCNC(=S)N(CCN(C)C)Cc1cc2cc3c(cc2[nH]c1=O)OCCO3 do in these assays?
MCF10A rereplic: 3.9%; ATXN2 expr inh: inconclusive; SW480 rerep: -3.2%; PINK1 expr mod: 0.3%; S2 tox: inactive; IL-1B inflam inh: -51.2*

How did O=[N+]([O-])c1ccc(C2Oc3ccccc3C3CC(c4ccccc4)=NN32)s1 (stereo unspecified) do in these assays?
MCF10A rereplic: 14.6µM*; SW480 rerep: 23.1µM*

How did O=C(NCCc1csc2nc(-c3cccc(F)c3)nn12)c1ccc(Br)o1 do in these assays?
ATXN2 expr inh: -30.7%; PINK1 expr mod: 1.3%; S2 tox: inconclusive

What do the screens show for `C=CCC1Cc2c(Br)cccc2C(CC=C)N1` (stereo unspecified)?
MCF10A rereplic: 0.92µM*; ATXN2 expr inh: -24.5%; SW480 rerep: -23.5%; PINK1 expr mod: 2.8%; S2 tox: inactive; IL-1B inflam inh: 0.0

How did COc1ccc(-c2nnc(NC(=O)c3ccc(S(=O)(=O)N4CCCc5ccccc54)cc3)o2)cc1 do in these assays?
MCF10A rereplic: -8.0%; ATXN2 expr inh: inconclusive; SW480 rerep: inconclusive; PINK1 expr mod: 7.6%; S2 tox: inactive; IL-1B inflam inh: 15.3

What do the screens show for `Cc1ccc(C)c(NC(=O)c2ccc(CN3CC(=O)N4CCCCC4C3=O)cc2)c1` (stereo unspecified)?
PINK1 expr mod: 0.3%

What do the screens show for `O=C(CCn1c(=O)c2cccn2c2cccnc21)N1CCN(c2cccc(C(F)(F)F)c2)CC1`?
PINK1 expr mod: 4.0%

What do the screens show for `CCSc1nnc(NC(=O)c2csc3c2CCCC3)s1`?
MCF10A rereplic: inconclusive; ATXN2 expr inh: -0.3%; SW480 rerep: 14.6µM*; PINK1 expr mod: 24.6%[38.3 µM]; S2 tox: inactive; IL-1B inflam inh: 5.7

How did NS(=O)(=O)c1ccc(CCNCc2ccccc2OCc2ccc(Cl)cc2)cc1 do in these assays?
MCF10A rereplic: inconclusive; ATXN2 expr inh: inconclusive; SW480 rerep: -1.0%; PINK1 expr mod: -1.3%; S2 tox: inactive; IL-1B inflam inh: -80.5*

What do the screens show for `O=C(NCCN1CCN(c2cccc(Cl)c2)CC1)C1COc2ccccc2C1` (stereo unspecified)?
PINK1 expr mod: -0.3%

What do the screens show for `CCOc1cc(-c2cc(-c3ccc(N)cc3)nc(N)c2C#N)ccc1O`?
MCF10A rereplic: 11.6µM*; ATXN2 expr inh: 14.1%; SW480 rerep: inconclusive; PINK1 expr mod: -2.5%; S2 tox: inactive; IL-1B inflam inh: -62.1*

Results for COc1cccc(NC(=O)c2cnn(-c3ccccc3)c2-n2cccc2)c1 ?
PINK1 expr mod: -1.0%

What do the screens show for `O=C(CN1CCN(Cc2ccccc2)CC1)Nc1ccc2c(c1)CCC2`?
MCF10A rereplic: -4.0%; ATXN2 expr inh: -1.2%; SW480 rerep: 0.7%; PINK1 expr mod: 3.4%; IL-1B inflam inh: -85.9*

Results for COc1ccccc1NC(=O)/C(C#N)=C/C=C/c1ccco1 ?
MCF10A rereplic: 8.2µM*; ATXN2 expr inh: -14.5%; SW480 rerep: 0.92µM*; PINK1 expr mod: 2.82µM*; S2 tox: inactive; IL-1B inflam inh: 22.9

What do the screens show for `Cc1cc(F)cc(-c2cc(C(=O)NCc3ccccn3)[nH]n2)c1`?
ATXN2 expr inh: 7.3%; PINK1 expr mod: 2.3%; S2 tox: inactive; IL-1B inflam inh: -86.1*

What do the screens show for `CCCCn1nc(NC(=O)CC)c2cc3cc(OC)ccc3nc21`?
MCF10A rereplic: 25.9µM*; ATXN2 expr inh: 12.4%; SW480 rerep: 20.6µM*; PINK1 expr mod: 1.5%; IL-1B inflam inh: 10.9

What do the screens show for `COc1ccc(N2C(=O)C(CC(=O)Nc3ccc(Cl)cc3)N(Cc3ccc4c(c3)OCO4)C2=O)cc1` (stereo unspecified)?
ATXN2 expr inh: -19.5%; PINK1 expr mod: 1.3%; S2 tox: inconclusive

Results for Cc1cc(C)c(-n2c(SCCS(=O)(=O)c3ccc(F)cc3)n[nH]c2=O)c(C)c1 ?
MCF10A rereplic: inconclusive; ATXN2 expr inh: 6.1%; SW480 rerep: inconclusive; PINK1 expr mod: 0.7%; S2 tox: inconclusive; IL-1B inflam inh: -97.1*

What do the screens show for `Cc1cnc(Nc2ccc(CN3CCOCC3)cc2)nc1Nc1cccc(S(=O)(=O)NC(C)(C)C)c1`?
ATXN2 expr inh: -9.3%

What do the screens show for `CCN1c2ccccc2-c2nc(SCC(=O)Nc3cccc(C)c3C)ncc2S1(=O)=O`?
ATXN2 expr inh: -10.2%; PINK1 expr mod: 0.4%; S2 tox: inactive

What do the screens show for `O=C(NN1C(=O)c2ccccc2NC1c1ccoc1)c1ccc([N+](=O)[O-])cc1` (stereo unspecified)?
MCF10A rereplic: -9.1%; ATXN2 expr inh: 34.5%; SW480 rerep: 4.8%; PINK1 expr mod: 1.9%; S2 tox: inactive; IL-1B inflam inh: inconclusive

What do the screens show for `Cc1ccc(NS(=O)(=O)c2cnc(N)nc2)c(C)c1`?
PINK1 expr mod: -1.2%

What do the screens show for `CCC(CC)C(=O)c1c[nH]c(C(=O)NCc2ccccn2)c1`?
MCF10A rereplic: -8.4%; ATXN2 expr inh: inconclusive; SW480 rerep: 5.4%; PINK1 expr mod: 1.8%; S2 tox: inactive; IL-1B inflam inh: -59.4*
